BRCT PPI green = blocks human BRCA1 BRCT binding to phosphopeptide, green readout. 75,000 compounds, 0.05% hits. AID 875. Potency, µM (top dose mostly 76.9 µM), without a hit: at the highest dose activity change, negative = inhibition, most hits filed as inhibitors. BRCA1 BRCT-phosphopeptide binding, green fluorescence polarization;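 further: potency means the concentration at half of the fitted maximal effect; plate controls were peptide without protein for full effect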
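Fluorescence polarization: His-tagged BRCT (~35 kDa BRCA1 C-terminus, 250 nM) bound to 100 nM fluorescein-labeled phosphorylated 10-aa BACH1 peptide, pH 7.3 phosphate buffer with DTT and Tween 20. Compounds incubated 12 min at room temperature; inhibition read as lowered polarization.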
BRCT inh red = disrupts BRCA1 BRCT binding to phosphoprotein, red fluorophore readout. P38398. BRCT-phosphopeptide binding, red fluorescence polarization. Potency, µM (highest dose often 76.9 µM), inactives show at the top dose activity change, negative = inhibition, hits mostly inhibitors. 75,000 compounds, 0.03% hits. AID 892; further: on the % scale 0 is the no-effect control and ±100 the full control effect
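Fluorescence polarization: 100 nM His-tagged BRCA1 BRCT with 100 nM TAMRA-labelled phospho-BACH1 decapeptide, phosphate buffer pH 7.3 with 150 mM NaCl, DTT, 0.01% Tween 20; 12 min RT. Binding inhibition seen as FP decrease.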
Tau fil binding = binds recombinant human tau filaments. recombinant tau filaments, thioflavin S fluorescence, 15 h; filaments grown with octadecylsulfate alongside compound. Potency, µM (titrated, usually from 57.1 µM), inactives show top-dose activity change, negative = inhibition. 71,000 compounds, 2% hits. AID 596;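 further: potency means the concentration at half of the fitted maximal effect; on the % scale 0 is the no-effect control and ±100 the full control effect; actives lower thioflavin S fluorescence by blocking filaments or displacing dye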
Target sequence (P10636 whole entry, looked up): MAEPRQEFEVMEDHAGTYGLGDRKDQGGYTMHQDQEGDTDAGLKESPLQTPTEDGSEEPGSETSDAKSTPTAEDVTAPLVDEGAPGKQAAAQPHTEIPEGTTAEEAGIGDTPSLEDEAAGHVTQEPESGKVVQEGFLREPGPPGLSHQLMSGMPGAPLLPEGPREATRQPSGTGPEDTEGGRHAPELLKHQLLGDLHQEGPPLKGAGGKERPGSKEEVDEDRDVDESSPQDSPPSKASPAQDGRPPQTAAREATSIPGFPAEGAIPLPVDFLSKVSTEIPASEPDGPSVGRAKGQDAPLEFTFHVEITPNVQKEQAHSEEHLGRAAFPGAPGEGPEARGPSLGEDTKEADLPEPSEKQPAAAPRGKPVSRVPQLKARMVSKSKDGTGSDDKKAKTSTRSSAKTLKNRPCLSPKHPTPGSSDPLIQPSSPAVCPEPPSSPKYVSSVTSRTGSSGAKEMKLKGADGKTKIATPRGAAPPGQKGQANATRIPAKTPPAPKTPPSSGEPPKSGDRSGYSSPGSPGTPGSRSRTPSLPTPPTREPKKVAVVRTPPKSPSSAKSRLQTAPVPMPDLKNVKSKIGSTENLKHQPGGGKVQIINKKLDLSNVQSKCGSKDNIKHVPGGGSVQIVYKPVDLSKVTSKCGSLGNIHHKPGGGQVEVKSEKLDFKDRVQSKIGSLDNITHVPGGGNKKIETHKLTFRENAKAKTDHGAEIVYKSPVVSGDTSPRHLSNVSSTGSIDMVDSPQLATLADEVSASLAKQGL
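Assay mix: 1 uM His-tagged tau, 30 uM sodium octadecylsulfate, thioflavine S dye in HEPES/NaCl/DTT buffer. Compound is added prior to the inducer. Fluorescence after 15 h at 37 C.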
Pol III holo inh = blocks replication by bacterial DNA polymerase III holoenzyme; reconstituted DNA polymerase III holoenzyme replication, biochemical; AID 603; 71,000 compounds, 0.25% hits; Potency, µM (doses to about 57.1 µM), inactives show at the top dose activity change, negative = inhibition; further: potency means the concentration at half of the fitted maximal effect; on the % scale 0 is the no-effect control and ±100 the full control effect
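Reconstituted *E. coli* holoenzyme (0.35 nM Pol III, 1 nM beta, 154 nM SSB, 2 nM primase) was preincubated with compound for 15 min at RT. Synthesis on 1.4 nM ssM13Gori ran 35 min, then was stopped with PicoGreen/EDTA and read as dsDNA fluorescence.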
Hsp90 Hop PPI = changes Hsp90-Hop TPR2A binding signal, up or down | AlphaScreen TPR2A-His6 binding biotin-Hsp90 C-terminal peptide | Potency, µM (doses to about 57 µM), inactives show at the top dose activity change, negative = inhibition | 71,000 compounds, 0.44% hits | AID 595; active means well fitted curve in either direction with a large enough effect; inconclusive means small, poorly fitted or top-dose-only effect, or another doubt; further: potency means the concentration at half of the fitted maximal effect; on the % scale 0 is the no-effect control and ±100 the full control effect
TsaE inh = inhibitors of E. coli YjeE (TsaE); 71,000 compounds, 0.05% hits; Potency, µM; AID 605; P0AF67; purified YjeE enzyme, qHTS inhibition assay
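Fluorescence polarization of a BODIPY Texas Red–ADP probe (2 uM) bound to purified YjeE (10 uM) was read after 15 min room-temperature incubation with compounds. Loss of polarization marks inhibitors; ADP serves as titrated control.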
The depositor's hits bear a star; i = inactive; ? = inconclusive; . = no result shown; ! = not confirmed by another sample; [ ] = dose if it differs, or a comment. Sampled rows, rich in hits. Any-hit rate of the full collection: about 2.4%. Unless noted, the call rests on the fitted dose curve; in most records, active means well fitted curve in the direction sought with a large enough effect; inconclusive means small, poorly fitted or top-dose-only effect, or another doubt; inactive means no such curve, though single readings can be large; an effect the other way counts as inactive or inconclusive.

SMILES	BRCT PPI green	BRCT inh red	Tau fil binding	Pol III holo inh	Hsp90 Hop PPI	TsaE inh
Cc1cc(C)n2nc(C(=O)Nc3ccc4c(c3)OCO4)nc2n1	0%	0%	32µM*	4%	-7%	i
CN1CCN(Cc2ccc(OCc3ccccc3)cc2)CC1	0%	0%	1%	-2%	-4%	i
O=C1c2ccccc2C(=O)c2c1ccc(C(=O)O)c2-c1ccc2ccccc2c1	-2%[15.4 µM]	1%[15.4 µM]	3.2µM*	-14%[11.4 µM]	-18%[11 µM]	i
CCN(CC)[C@@H](C)CN1c2ccccc2Sc2ccccc21	-6%[34.4 µM]	1%[34.4 µM]	?	-5%[25.6 µM]	-11%[26 µM]	i
C[C@H](CCC(=O)O)[C@H]1CC[C@]2(C)[C@@H]3C(=O)C[C@H]4C(C)(C)[C@@H](O)CC[C@]4(C)[C@H]3C(=O)C[C@@]12C	-2%[15.4 µM]	1%[15.4 µM]	8%[11.4 µM]	4%[11.4 µM]	-4%[11 µM]	i
COc1cc2nc3c(c([Si](C)(C)C(C)(C)C)c2cc1OC)Cn1c-3cccc1=O	15%	-2%	-15%	17%	4%	i
O=C1c2ccccc2C(=O)C1c1ccc2ccccc2n1	3%	-1%	0.63µM*	-22%	?	i
[Cu].[O-]/N=C1/C(=[OH+])Nc2ccccc21.[O-]Nc1c(O)[nH]c2ccccc12	-1%[15.4 µM]	0%[15.4 µM]	-13%[11.4 µM]	-9%[11.4 µM]	-2%[11 µM]	i
O=C1C=CC2=C3c4cc(O)c(O)cc4C[C@]3(O)COC2=C1	-1%[3.08 µM]	-10%	.	.	.	.
Cc1ccc(C(=O)OCc2cc3ccccc3[nH]c2=O)cc1	-2%	-1%	5%	-10%	-3%	i
Clc1ccc(N2CCN(Cc3c[nH]c4ncccc34)CC2)cc1	0%	-1%	40µM*!	-10%	0%	i
COc1cc(NC(=O)c2ccccc2)c(OC)cc1NC(=O)CN1CCOCC1	3%	1%	-23%	-6%	-5%	i
O=C(O)CCC/C=C\C[C@H]1[C@@H](/C=C\[C@@H](O)C2Cc3ccccc3C2)[C@H](F)C[C@H]1O	.	.	2%	-2%	-4%	i
Cc1ccc(S(=O)(=O)N(CC(=O)O)Cc2cccc(C)c2)cc1	0%	0%	.	.	.	.
O=C(Cn1nnc2c(cnn2-c2ccccc2)c1=O)N1CCN(c2ccccc2F)CC1	0%	0%	?	4%	1%	i
CCc1ccc(NC(=O)Nc2cccs2)cc1	-4%	0%	25µM*	-5%	-14%	i
CC1=C(C(=O)Nc2ccccc2)C(c2ccc(C)o2)n2c(s/c(=C\c3ccco3)c2=O)=N1 (configuration not stated)	5%	1%	2.5µM*	0%	-17%	i
Cc1nn(Cc2ccccc2)c(C)c1NC(=O)c1cc2nc(-c3ccco3)cc(C(F)(F)F)n2n1	-1%	-2%	16µM*	-6%	-1%	i
COC(=O)NC(c1cccc(F)c1)[C@@]1(C(=O)OC)CCCC1=O (some centres not stated)	0%[15.4 µM]	1%[15.4 µM]	.	.	.	.
COc1ccc2c(c1)c(=O)oc1cc(OCC(=O)NC3CC3)ccc12	-2%	-1%	2%	16µM*	-2%	i
COc1cccc(Cn2c(=O)c(-c3ccccc3)nc3cncnc32)c1	0%	-3%	20µM*	-21%	-3%	i
COc1ccc2nc(SCC(=O)Nc3ccc(S(=O)(=O)N4CCCC4)cc3)c(C#N)cc2c1	5%	1%	25%	-1%	-5%	i
Cc1cc(-c2ccc(N=Nc3cc(S(=O)(=O)O)c4ccccc4c3N)c(C)c2)ccc1N=Nc1cc(S(=O)(=O)O)c2ccccc2c1N	-8%	-10%	0.02µM*	?	1.3µM*	i
Cc1cc(=O)[nH]c(/N=C(\N)Nc2ccc(Cl)cc2)n1	0%[15.4 µM]	-1%[15.4 µM]	8%[11.4 µM]	-12%[11.4 µM]	-3%[11 µM]	i
COCCCCC(=NOCCN)c1ccc(C(F)(F)F)cc1	-2%	1%	32µM*!	-2%	-3%	i
SMILES	BRCT PPI green	BRCT inh red	Tau fil binding	Pol III holo inh	Hsp90 Hop PPI	TsaE inh
CC(C)C[C@H]1C(=O)N2CCC[C@@H]2[C@]2(O)O[C@](NC(=O)[C@@H]3C=C4c5cccc6[nH]c(Br)c(c56)C[C@H]4N(C)C3)(C(C)C)C(=O)N12	0%	-2%	32µM*	0%	-10%	i
Nc1cc2c(nc3c4ccccc4c(N)cc3[n+]2-c2cccc3ccccc23)c2ccccc12 (tested in a mixture with another compound)	-1%[15.4 µM]	2%[15.4 µM]	0.63µM*	-4%[11.4 µM]	2.5µM*	?
COCCn1c(=O)c(-c2ccc(OC)cc2)nc2cnc(N3CCOCC3)nc21	0%	-1%	286%	-1%	-5%	i
CN1C[C@H](C(=O)N[C@@]2(C)O[C@@]3(O)C4CCCN4C(=O)C(Cc4ccccc4)N3C2=O)C[C@H]2c3cccc4[nH]cc(c34)C[C@H]21 (some centres not stated)	-2%[3.08 µM]	0%	.	.	.	.
Clc1ccc([C@@H](c2ccccc2Cl)C(Cl)Cl)cc1	.	.	5%	-1%	?	i
CCCOC(=O)c1ccc(Oc2cn[nH]c2-c2ccc(OC)cc2O)cc1	4%	-2%	13µM*	-11%	7%	i
c1cncc(CNCc2cccnc2)c1	-2%[15.4 µM]	-1%[15.4 µM]	3%[11.4 µM]	-11%[11.4 µM]	-2%[11 µM]	i
Nc1c(S(=O)(=O)O)cc(S(=O)(=O)O)c2ccc(N=Nc3ccccc3)c(O)c12	-3%[15.4 µM]	0%[15.4 µM]	-1%[11.4 µM]	-4%[11.4 µM]	?	i
O=C(Nc1cnn(Cc2ccc(F)cc2)c1)c1cc2nc(-c3ccco3)cc(C(F)(F)F)n2n1	-2%	0%	16µM*	-1%	-5%	i
O=C1c2ccccc2C(=O)N1Cc1nc2ccccc2o1	-3%	0%	1%	-5%	-1%	i
COc1ccc(C2=C(N)c3ccccc3C2=O)cc1	-1%	1%	?	0%	-16%	i
Cc1ccc(C[C@H](Cc2nc3ccccc3[nH]2)c2nc3ccccc3[nH]2)cc1	.	.	124%	-4%	0%	i
O=C(CSc1nc2ccccc2o1)c1cc2ccccc2oc1=O	3%	0%	25µM*	-8%	-20%	i
Cc1oc(/N=C/c2c(O)ccc3ccccc23)c(C#N)c1C	1%	0%	2.5µM*	-2%	-6%	i
Cc1ccc(C23CC4CC(CC(NC(=O)N5CCN(C)CC5)(C4)C2)C3)cc1	-2%	-1%	16µM*	3%	-3%	i
Cc1ccc2nc3c(cc(C(=O)NCc4ccccc4)c(=N)n3CCCn3ccnc3)c(=O)n2c1	26%	0%	0.5µM*	-13%	?	i
O=c1c(-c2ccc(F)c(F)c2)nc2cncnc2n1Cc1ccccc1Cl	-1%	-2%	7.9µM*	-11%	-12%	i
COCCNC(=O)c1cc2c(=O)n3cccc(C)c3nc2n(Cc2ccncc2)c1=N	4%	-1%	-6%	-5%	-5%	i
O=C1C(=O)c2ccccc2C(O)=C1Cc1ccccc1	-1%[15.4 µM]	0%[15.4 µM]	-1%[11.4 µM]	-15%[11.4 µM]	-8%[11 µM]	i
O=C(Cc1ccc(Cl)cc1)Nc1ccc(-c2nnc(-c3ccco3)o2)cc1	2%	0%	112%	20µM*	-3%	i
Cc1ccc(C#CC2C=CC(Oc3ccc4c(c3)OCO4)C(CO)O2)c(C)c1 (configuration not stated)	1%[15.4 µM]	-1%[15.4 µM]	.	.	.	.
Nc1cccc2c(N)cccc12	-1%	1%	32µM*	-8%	-3%	i

Assay outcomes deposited in PubChem BioAssay by National Center for Advancing Translational Sciences (NCATS).
